Test results taken from PubChem BioAssay (NCI).
Compounds without any hit were thinned out: in the full panel of roughly 83,000, 20% have a hit.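 48-hour exposure, single concentration, 96-well plates; percent growth endpoint where 0 means no net growth. Active: below 10.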 A number with no mark means an inactive call. The source made the active and inactive calls.

Each compound was assayed on UACC-62 melanoma (assay: NCI-60 one-dose screen, 48 h (100 = growth as untreated, 0 = no growth, -100 = all killed)). Details: 10 µM unless noted.
Experimental: Growth inhibition of the UACC-62 human tumor cell line is measured as a screen for anti-cancer activity. Cells are grown in 96 well plates and exposed to the test compound for 48 hours. Compounds are tested at a single concentration, which is 10^-5 M for most compounds. The reported endpoint is percent growth (GI% or GIPRCNT), where numbers from 0 - 100% represent growth inhibition, and numbers from -100% - 0 represent cell death. For example, a value of 40 represents 60% growth inhibition. A value of 0 means no net growth occurred over the course of the experiment. A value of -40 indicates 40% of cells at the beginning of the experiment died by the end of the experiment. A value of -100 means all cells are dead at the end of the experiment.
NCI-60 Human Tumor Cell Lines Screen was performed using the standard one-dose NCI protocol, which is described in more detail at https://dtp.cancer.gov/discovery_development/nci-60/default.htm.
Compounds with GIPRCNT values below 10 were considered active. Activity score was based on GIPRCNT using the following formula: […]
Score is 0 for GIPRCNT values of 100 or above, 50 for GIPRCNT values of 0, and 100 for GIPRCNT values of -100.

Row | Structure (SMILES) | growth
1 | COc1c(F)ccc(C(=O)Nc2ccc3nc(NC(=O)C4CCCN(S(=O)(=O)c5ccc(C#N)cc5)C4)sc3c2)c1F (stereo not given) | 78.7%
2 | Cn1nc(C(F)(F)F)cc1-c1cc(Cl)c(COc2ccc(Cl)cc2)c(-c2ccc(Cl)c(C(F)(F)F)c2)c1O | -86.1% (active)
3 | COc1ccc(C(=O)/C=C/c2cccc(Cl)c2Cl)cc1S(N)(=O)=O | 33%
4 | C=C1CC[C@@H]2[C@]3(C)COC(c4cn(-c5ccccc5)nc4-c4ccccc4)O[C@@H]3CC[C@@]2(C)[C@@H]1C/C=C1/C(=O)OC[C@H]1O (stereo not given in full) | -93.8% (active)
5 | CC12CC[C@@H]3[C@]4(C)COC(c5cn[nH]c5-c5ccc(Cl)cc5)O[C@@H]4CC[C@@]3(C)[C@@H]1CC(C1=CCOC1=O)O2 (stereo not given in full) | 33.4%
6 | COc1ccc(/C=C/c2nc3ccccc3c(=O)n2CC(=O)Nc2ccc(OC)cc2)cc1 | 74.7%
7 | CC(=O)Oc1ccc(/C=C/C(=O)N[C@@H](Cc2ccccc2)C(O)C(=O)NCc2ccccc2)cc1OC(C)=O (stereo not given in full) | 96.1%
8 | COc1ccc2c(c1)c(-c1cc(N)n3nc(-c4cn(C)c5ccccc45)cc3n1)cn2C | -58.4% (active)
9 | CC1[C@H]2[C@H](C[C@H]3[C@@H]4CC=C5c6sc(Nc7ccccc7F)nc6CC[C@]5(C)[C@H]4CC[C@@]32C)O[C@]12CC[C@@H](C)CO2 (stereo not given in full) | -70.8% (active)
10 | NS(=O)(=O)c1ccc(-n2cc(-c3cccc(NC(=O)c4cc(N5CCOCC5)cc(C(F)(F)F)c4)c3)nn2)cc1 | 41.1%
11 | CCCSc1nc(NCCc2c[nH]c3ccccc23)c(C#N)c(-c2ccc(OC)cc2)n1 | 71.7%
12 | Cc1nc(Nc2ccccn2)sc1C(=O)CC(SCC(=O)Nc1ccc(Cl)cc1)c1ccccc1F (stereo not given) | -10.6% (active)
13 | Cc1ccc2c(N)c(C(=O)Nc3ccc(OC(F)(F)F)cc3)sc2n1 | 61.2%
14 | Cc1ccc2c(c1)nc(-c1ccccc1)n2CC(=O)N=Nc1c(O)[nH]c2ccc(Br)cc12 | -87.4% (active)
15 | Cc1ccc(NC(=O)[C@]23CCC(C)(C)CC2C2=CCC4[C@@]5(C)C[C@@H](O)[C@H](O)[C@@](C)(CO)C5CC[C@@]4(C)[C@]2(C)CC3)cc1 (stereo not given in full) | 34.3%
16 | CCCCCCCS(=O)(=O)N1CCCC(C(=O)Nc2nc3ccc(NC(=O)c4ccc(F)c(OC)c4F)cc3s2)C1 (stereo not given) | 52.6%
17 | Cn1cc(-c2nc(N)nnc2-c2c[nH]c3ccc(Br)cc23)c2cccnc21 | 53.9%
18 | CC(=O)c1c(N)c(C#N)cn1-c1ccc(Cl)cc1Cl | 80.8%
19 | O=C(CN1C(=O)/C(=C/c2ccccc2Cl)SC1=S)N1CCOCC1 | 83.2%
20 | CCOP(=O)(OCCCl)c1nc(-c2ccc(C)cc2)oc1NCc1ccccc1 (stereo not given) | 60.4%

Row | Structure (SMILES) | growth
21 | O=S(=O)(Nc1cccc(-n2cnc3cc(-c4ccc(O)cc4)ccc32)c1)C1CC1 | 34.5%
22 | S=c1c2ccccc2nc2n1CCc1c-2[nH]c2ccccc12 | 64.1%
23 | COc1cc2oc(-c3cccc(C(=O)Nc4ccc(Cl)cc4)c3)cc(=O)c2c(OCCNC(=O)[C@H](CO)NC(=O)OC(C)(C)C)c1OC | 7.14% (active)
24 | Cc1cccc(NC(=O)[C@]23CCC(C)(C)CC2C2=CCC4[C@@]5(C)C[C@@H](O)[C@H](O)[C@@](C)(CO)C5CC[C@@]4(C)[C@]2(C)CC3)c1 (stereo not given in full) | 20.3%
25 | N/N=C(\N)c1c(N)nc(=S)[nH]c1-c1ccc(Cl)cc1Cl | 93.8%
26 | CCCCCCCCOc1cccc(S(=O)(=O)Nc2ccc(C)cc2C(=O)O)c1 | 85.4%
27 | O=C(N/N=C/c1ccc(-c2ccc(O)cc2)o1)c1[nH]c2ccc(Br)cc2c1-c1ccccc1 | -14.9% (active)
28 | O=c1c2ccccc2nc(-c2ccccc2)n1/N=C/c1ccc2ccccc2c1 | 35.8%
29 | O=C(CSc1nc2ccccc2c(=O)[nH]1)NCCN1CCCCC1 | 90.7%
30 | COc1c(F)ccc(C(=O)Nc2ccc3nc(NC(=O)C4CCCN(S(=O)(=O)c5ccc(Br)c(F)c5)C4)sc3c2)c1F (stereo not given) | 72%
31 | COc1cccc(COc2ccc(NC(=O)Nc3ccc(Cl)c(C(F)(F)F)c3)cc2)c1 | 38%
32 | COc1ccc(C2=NN(C(C)=O)C(c3ccc(OCc4ccc(Cl)cc4)c(OC)c3)C2)cc1OC (stereo not given) | 34%
33 | COc1ccc(NC(=O)[C@@H](N)Cc2ccccc2)cc1C(=O)Nc1cccc(C2CC(=O)c3c(cc(OC)c(OC)c3OC)O2)c1 (stereo not given in full) | 49.7%
34 | C=C1CCC2C3(C)COC(c4cccs4)OC3CCC2(C)C1CC(Sc1ccccc1)C1=CCOC1=O (stereo not given) | 71.7%
35 | CN(C)CCn1c2ccccc2c2nc3cc4ccccc4cc3nc21 | 57.2%
36 | CC12CC[C@@H]3[C@]4(C)COC(c5cn[nH]c5-c5ccc(Br)cc5)O[C@@H]4CC[C@@]3(C)[C@@H]1CC(C1=CCOC1=O)O2 (stereo not given in full) | 41.5%
37 | Nc1nc(C(F)(F)F)cs1 | 101%
38 | S=C(Nc1ccccc1)Nc1ccc(OCc2nc3ccccc3[nH]2)cc1 | 33.6%
39 | Cn1cc(-c2nc(N)nnc2-c2c[nH]c3ccc(F)cc23)c2cc(Br)cnc21 | 13.3%
40 | COc1cc(OC)cc(C(=O)Nc2cccc(-c3cn(-c4ccc(S(N)(=O)=O)cc4)nn3)c2)c1 | 80.4%
